From PubChem BioAssay AID1259343 (VanderVen Lab, College of Veterinary Medicine, Cornell …, 2017)
The campaign covered roughly 6,200 compounds. About 2,900 (47%) were called active. The set was probably picked from earlier hits. Some of the results follow. Unmarked numbers belong to inactive results. Cut-off read from the data, not from the text of the source: active = inhibition above about 50%; inactive = the rest.

Assay: Mycobacterium tuberculosis growth inhibition, primary screen (AID 1259343)
Conditions: inhibition: at 10 µM, hits give high values; outcome: 10 uM
For `c1csc(Cn2nnnc2Sc2ncnc3sccc23)c1`, the inhibition was -23.8%. `O=C(O)c1ccc2c(c1)CCN2C(=O)c1cnn(-c2ccccc2)c1` showed an inhibition of 15.4%. With `CN=c1scc(-c2ccco2)n1N=Cc1c(O)ccc2ccccc12` the inhibition was 54.4% (active). In the case of `O=C(Nc1ccc(Cl)c(Cl)c1)N(Cc1ccc(O)cc1)C1CC1`, the inhibition was 27.8%. With `COc1ccc(NC(=O)CSc2nc(CC(=O)NCCC3=CCCCC3)cs2)cc1` the inhibition was 86.3% (active). `CCCN(CCC)C(=O)c1nn(-c2ccccn2)c2nccc(-c3cccs3)c12` showed an inhibition of 41.7%. In the case of `O=C(c1ccc(-c2ccccc2)cc1)C1CCCN(C(=O)c2ccc3nccnc3c2)C1` (configuration not stated), the inhibition was 18.2%. For `CSc1ccc(NC(=O)c2cn[nH]n2)cc1Cl`, the inhibition was 95.5% (active). With `CC(C)c1ccc(Nc2nccc3c2ncn3Cc2ccccc2)cc1` the inhibition was 73% (active). For `Fc1cccc2sc(Nc3nnc(-c4cccs4)o3)nc12`, the inhibition was 101% (active). `OCC1(CCc2ccccc2)CCCN(c2ncnc3sccc23)C1` (configuration not stated) showed an inhibition of 22.8%. In the case of `COc1ccc(Br)cc1C=Cc1ccc2cccc(O)c2n1`, the inhibition was 17.6%. With `Cc1cc(C=Cc2ccc3cc(N(C)C)ccc3[n+]2C)c(C)n1-c1ccccc1` the inhibition was “inactive”. In the case of `Cc1ccc(-n2cc(O)nn2)cc1`, the inhibition was 94% (active). In the case of `CCCc1cnc(Nc2nc(C(N)Cc3ccc(C(F)(F)F)cc3)cs2)nc1` (configuration not stated), the inhibition was 50.7% (active). In the case of `COc1cc(C(=O)Nc2cc(C3CC3)nn2-c2nc(C)c(C)c(=O)[nH]2)cc(OC)c1OC`, the inhibition was 100% (active). In the case of `O=c1oc2ccccc2c(O)c1C(c1ccccc1O)c1c(O)c2ccccc2oc1=O`, the inhibition was 90.2% (active). With `O=C(O)c1cc(-c2ccc(F)cc2)nc2cc(-c3ccccc3)nn12` the inhibition was 67.1% (active). With `C=CCN(Cc1ccccc1)C(=O)c1cnn2c1[nH]c(=O)c1ccccc12` the inhibition was 79.8% (active). In the case of `Cc1ccc(-n2cc(-c3ccccc3)c3c(NCCCO)ncnc32)cc1`, the inhibition was 24.3%. In the case of `Cc1[nH]c2ccccc2c1N=Nc1ccc(SC(F)F)cc1`, the inhibition was 58.3% (active). Work on `Brc1cccc(OCCN2CCc3ccccc3C2)c1` yielded an inhibition of 38.6%. For `Cn1ncc2c(N3CCN(CC(=O)Nc4ccc(Cl)cc4F)CC3)ncnc21`, the inhibition was 88.8% (active). With `c1ccc(CC[P+](c2ccccc2)(c2ccccc2)c2ccccc2)cc1` the inhibition was 62.6% (active). For `Cc1[nH]c2ccccc2c1N=Nc1ccc2c(c1)OCO2`, the inhibition was 89.7% (active). Molecule `CC(=NNS(=O)(=O)c1ccc(Br)cc1)c1ccc(Cl)s1` has an inhibition of 29.9%. With `Cc1cc(=O)n2[nH]cc(-c3ccc(Cl)cc3)c2n1` the inhibition was -30.9%. In the case of `c1ccc(COc2ccc(OCCCn3cnc4ccccc43)cc2)cc1`, the inhibition was 85.3% (active). With `CN=c1scc(-c2ccc(OC(F)F)cc2)n1N=Cc1cccc(O)c1O` the inhibition was 98.9% (active). Work on `Cc1ccc(C2CC2C(=O)NC(C)c2nc(C3CCCC3)no2)s1` (configuration not stated) yielded an inhibition of 29.8%. For `O=C(NCCC(=O)N1CCCC1)c1ccc(-c2ccc(Cl)cc2)o1`, the inhibition was 86.7% (active). `CC(C)NC(=O)c1ccc(OCc2cccs2)cc1` gave an inhibition of -17.8%.
